Test results reported in the supplement of paper PMC4466140.

Legend:
Assay in all cases: SPOT peptide array binding signal intensity (averaged, normalized) (arbitrary units (background-subtracted, floor 0; scale differs between SH3 domains)); higher = stronger binding of the SH3 domain to the peptide
[1] = biological target: AgAbp1
Outline: (§1)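 Four yeast species supplied the SH3 domains, which were expressed as GST fusions in E. coli BL21(DE3) and purified on glutathione Sepharose. Incubation with cellulose membranes carrying synthetic 15-mer peptides, cysteines exchanged for serines, ran overnight at 4°C at 10 μg/ml in TBS-based blocking buffer. Binding signal is reported as normalized, background-subtracted spot intensity averaged over replicates, in arbitrary units not shared between domains.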

[2] = biological target: AgBbc1
Outline: as §1

[3] = biological target: AgBem1-D1
Outline: as §1

[4] = biological target: AgBzz1-D1
Outline: as §1

[5] = biological target: AgBzz1-D2
Outline: as §1

[6] = biological target: AgCyk3
Outline: as §1

[7] = biological target: AgFus1
Outline: as §1

[8] = biological target: AgHof1
Outline: as §1

[9] = biological target: AgHse1
Outline: as §1

[10] = biological target: AgLsb1
Outline: as §1

[11] = biological target: AgLsb4
Outline: as §1

[12] = biological target: AgMyo5
Outline: as §1

[13] = biological target: AgNbp2
Outline: as §1

[14] = biological target: AgRvs167
Outline: as §1

[15] = biological target: AgSho1
Outline: as §1

[16] = biological target: AgSla1-D1-D2
Outline: as §1

[17] = biological target: AgSla1-D3
Outline: as §1

[18] = biological target: CaAbp1-D1
Outline: as §1

[19] = biological target: CaAbp1-D2
Outline: as §1

[20] = biological target: CaBbc1
Outline: as §1

[21] = biological target: CaBem1-D1
Outline: as §1

[22] = biological target: CaBzz1-D1
Outline: as §1

[23] = biological target: CaBzz1-D2
Outline: as §1

[24] = biological target: CaCyk3
Outline: as §1

[25] = biological target: CaFus1
Outline: as §1

[26] = biological target: CaHof1
Outline: as §1

[27] = biological target: CaHse1
Outline: as §1

[28] = biological target: CaLsb1
Outline: as §1

[29] = biological target: CaLsb4
Outline: as §1

[30] = biological target: CaMyo5
Outline: as §1

[31] = biological target: CaNbp2
Outline: as §1

[32] = biological target: CaRvs167
Outline: as §1

[33] = biological target: CaRvs167-3
Outline: as §1

[34] = biological target: CaSho1
Outline: as §1

[35] = biological target: CaSla1-D1-D2
Outline: as §1

[36] = biological target: CaSla1-D3
Outline: as §1

[37] = biological target: ScAbp1
Outline: as §1

[38] = biological target: ScBbc1
Outline: as §1

[39] = biological target: ScBem1-D1
Outline: as §1

[40] = biological target: ScBzz1-D1
Outline: as §1

[41] = biological target: ScBzz1-D2
Outline: as §1

[42] = biological target: ScCyk3
Outline: as §1

[43] = biological target: ScFus1
Outline: as §1

[44] = biological target: ScHof1
Outline: as §1

[45] = biological target: ScHse1
Outline: as §1

[46] = biological target: ScLsb1
Outline: as §1

[47] = biological target: ScLsb2
Outline: as §1

[48] = biological target: ScLsb3
Outline: as §1

[49] = biological target: ScLsb4
Outline: as §1

[50] = biological target: ScMyo3
Outline: as §1

[51] = biological target: ScMyo5
Outline: as §1

[52] = biological target: ScNbp2
Outline: as §1

[53] = biological target: ScPex13
Outline: as §1

[54] = biological target: ScRvs167
Outline: as §1

[55] = biological target: ScSho1
Outline: as §1

[56] = biological target: ScSla1-D1-D2
Outline: as §1

[57] = biological target: ScSla1-D3
Outline: as §1

[58] = biological target: SpAbp1-D1
Outline: as §1

[59] = biological target: SpBbc1
Outline: as §1

[60] = biological target: SpBzz1-D1
Outline: as §1

[61] = biological target: SpBzz1-D2
Outline: as §1

[62] = biological target: SpCyk3
Outline: as §1

[63] = biological target: SpHof1
Outline: as §1

[64] = biological target: SpHof1-2
Outline: as §1

[65] = biological target: SpHof1-3
Outline: as §1

[66] = biological target: SpHse1
Outline: as §1

[67] = biological target: SpLsb1
Outline: as §1

[68] = biological target: SpLsb4
Outline: as §1

[69] = biological target: SpMyo1
Outline: as §1

[70] = biological target: SpNbp2
Outline: as §1

[71] = biological target: SpPex13
Outline: as §1

[72] = biological target: SpRvs167
Outline: as §1

[73] = biological target: SpSla1-D1-D2
Outline: as §1

[74] = biological target: SpSla1-D3
Outline: as §1

B1: unnamed (peptide)
chain: HRRRRVFSIPSLKSI
SPOT peptide array binding signal intensity [1]: 65.5 | SPOT peptide array binding signal intensity [2]: 88.2 | SPOT peptide array binding signal intensity [3]: 426 | SPOT peptide array binding signal intensity [4]: 45 | SPOT peptide array binding signal intensity [5]: 28.5 | SPOT peptide array binding signal intensity [6]: 18 | SPOT peptide array binding signal intensity [7]: 1100 | SPOT peptide array binding signal intensity [8]: 117 | SPOT peptide array binding signal intensity [9]: 2250 | SPOT peptide array binding signal intensity [10]: 51.2 | SPOT peptide array binding signal intensity [11]: 264 | SPOT peptide array binding signal intensity [12]: 6 | SPOT peptide array binding signal intensity [13]: 470 | SPOT peptide array binding signal intensity [14]: 15.8 | SPOT peptide array binding signal intensity [15]: 168 | SPOT peptide array binding signal intensity [16]: 776 | SPOT peptide array binding signal intensity [17]: 11 | SPOT peptide array binding signal intensity [18]: 703 | SPOT peptide array binding signal intensity [19]: 734 | SPOT peptide array binding signal intensity [20]: 198 | SPOT peptide array binding signal intensity [21]: 100 | SPOT peptide array binding signal intensity [22]: 60 | SPOT peptide array binding signal intensity [23]: 69 | SPOT peptide array binding signal intensity [24]: 75 | SPOT peptide array binding signal intensity [25]: 1310 | SPOT peptide array binding signal intensity [26]: 0.5 | SPOT peptide array binding signal intensity [27]: 232 | SPOT peptide array binding signal intensity [28]: 2.5 | SPOT peptide array binding signal intensity [29]: 196 | SPOT peptide array binding signal intensity [30]: 3.5 | SPOT peptide array binding signal intensity [31]: 887 | SPOT peptide array binding signal intensity [32]: 103 | SPOT peptide array binding signal intensity [33]: 319 | SPOT peptide array binding signal intensity [34]: 1550 | SPOT peptide array binding signal intensity [35]: 49 | SPOT peptide array binding signal intensity [36]: 29.5 | SPOT peptide array binding signal intensity [37]: 38 | SPOT peptide array binding signal intensity [38]: 43.5 | SPOT peptide array binding signal intensity [39]: 76 | SPOT peptide array binding signal intensity [40]: 21 | SPOT peptide array binding signal intensity [41]: 51 | SPOT peptide array binding signal intensity [42]: 238 | SPOT peptide array binding signal intensity [43]: 1620 | SPOT peptide array binding signal intensity [44]: 3 | SPOT peptide array binding signal intensity [45]: 2170 | SPOT peptide array binding signal intensity [46]: 48.8 | SPOT peptide array binding signal intensity [47]: 12.5 | SPOT peptide array binding signal intensity [48]: 780 | SPOT peptide array binding signal intensity [49]: 44.5 | SPOT peptide array binding signal intensity [50]: 9.75 | SPOT peptide array binding signal intensity [51]: 8 | SPOT peptide array binding signal intensity [52]: 841 | SPOT peptide array binding signal intensity [53]: ≤ 0 | SPOT peptide array binding signal intensity [54]: 95.5 | SPOT peptide array binding signal intensity [55]: 1320 | SPOT peptide array binding signal intensity [56]: 321 | SPOT peptide array binding signal intensity [57]: 12.8 | SPOT peptide array binding signal intensity [58]: 293 | SPOT peptide array binding signal intensity [59]: 12 | SPOT peptide array binding signal intensity [60]: 122 | SPOT peptide array binding signal intensity [61]: 0.5 | SPOT peptide array binding signal intensity [62]: 6 | SPOT peptide array binding signal intensity [63]: 322 | SPOT peptide array binding signal intensity [64]: 51.2 | SPOT peptide array binding signal intensity [65]: 622 | SPOT peptide array binding signal intensity [66]: 997 | SPOT peptide array binding signal intensity [67]: 11 | SPOT peptide array binding signal intensity [68]: 372 | SPOT peptide array binding signal intensity [69]: 8.25 | SPOT peptide array binding signal intensity [70]: 1660 | SPOT peptide array binding signal intensity [71]: 21 | SPOT peptide array binding signal intensity [72]: 55.8 | SPOT peptide array binding signal intensity [73]: ≤ 0 | SPOT peptide array binding signal intensity [74]: 30
